# Screening results as filed in PubChem BioAssay.
# Cruzain noTriton = inhibitors of Trypanosoma cruzi cruzain without detergent | 200,000 compounds, 2.3% hits | purified cruzain, Z-FR-AMC fluorescence, no detergent | Potency, µM, actives largely listed as inhibitors | P25779; also: nearly all actives have a fitted effect of over 40% in size
# Target sequence (P25779 123-467 limits assumed): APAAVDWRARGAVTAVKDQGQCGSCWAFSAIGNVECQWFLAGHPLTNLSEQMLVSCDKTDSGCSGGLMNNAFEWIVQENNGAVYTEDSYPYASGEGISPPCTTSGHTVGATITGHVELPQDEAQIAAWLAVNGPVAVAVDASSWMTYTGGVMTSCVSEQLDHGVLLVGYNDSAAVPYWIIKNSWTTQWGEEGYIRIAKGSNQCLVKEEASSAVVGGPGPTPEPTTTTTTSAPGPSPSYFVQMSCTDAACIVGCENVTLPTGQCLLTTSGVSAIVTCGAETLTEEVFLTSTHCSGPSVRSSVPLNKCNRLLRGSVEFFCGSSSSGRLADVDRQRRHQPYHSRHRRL
#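 Detergent-free condition (0.00005% Triton X-100) in acetate buffer pH 5.5 with DTT. 1.5 nM enzyme and compound were pre-mixed 15 min, then 2 uM Z-FR-AMC substrate added; reaction progress from fluorescence change between first and third reads (60 s).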
# Cruzain Triton = blocks cruzain activity in presence of Triton detergent | P25779 | purified cruzain, Z-FR-AMC fluorescence, 0.01% Triton | Potency, µM, most hits filed as inhibitors | 200,000 compounds, 0.43% hits; also: nearly all actives have a fitted effect of over 40% in size
#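 Compounds were screened in titration against cruzain (1.5 nM) with 0.01% Triton X-100 to counter colloidal aggregation. Activity was the AMC fluorescence increase over 60 s after adding 2 uM Z-FR-AMC at pH 5.5.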
# Numbers stand for hits; – = inactive; ? = inconclusive. The list is not random: actives were taken first. Their share in the collection is about 2.5%. Calls follow the shape of the dose curve; as a rule, active = well fitted curve in the direction sought with a large enough effect; inconclusive = small, poorly fitted or top-dose-only effect, or another doubt; inactive = no such curve, though single readings can be large; an effect the other way counts as inactive or inconclusive.
SMILES,Cruzain noTriton,Cruzain Triton
NC(=O)Cn1c(=O)n(Cc2ccco2)c(=O)c2c3c(sc21)CCCCC3,–,–
CCOC(=O)c1[nH]c2ccc(OC)cc2c1NC(=O)c1nonc1C,–,–
COC(=O)c1cc(Cl)ccc1NC(=O)CSc1ncc(S(=O)(=O)c2ccc(Br)cc2)c(=O)[nH]1,?,25µM
COc1ccc(CNC(=O)CSc2ncc(S(=O)(=O)c3ccc(Br)cc3)c(=O)[nH]2)cc1,?,–
Cc1cccc(C)c1NC(=O)COC(=O)c1ccc(N2CCCC2)c([N+](=O)[O-])c1,10µM,–
Cc1ccc(Cn2c(CNC(=O)CCc3ccccc3)nc3cccnc32)cc1,–,–
CCOC(=O)c1c(S(=O)(=O)N2CCCC(C(=O)Nc3cccc(C#N)c3)C2)c(C)n(C)c1C (stereo unspecified),–,–
CC1=NN(c2ccc(Br)cc2)C(=O)/C1=C/c1cccs1,–,–
CC(C=O)Cc1ccc(C(C)(C)C)cc1 (stereo unspecified),–,–
Cc1ccc(N=Cc2nc(/C=C/c3cccc([N+](=O)[O-])c3)oc2O)cc1,5.01µM,–
O=C(COC(=O)c1cc(-c2ccc(Cl)s2)nc2ccccc12)NCc1ccco1,–,20µM
COc1ccc(OC)c(NC(=O)c2cnn(-c3ccc(C)cc3)c2C2CCNCC2)c1,–,–
Cc1cc(C)cc(Nc2cc(C(=O)NC3CCC(C)CC3)c3ccccc3n2)c1 (stereo unspecified),–,–
Cc1cccc(NC(=O)c2ccc(N3CCCCC3)c([N+](=O)[O-])c2)n1,–,–
COc1cccc(/C=N/NC(=O)c2ccc(=O)n(C)c2)c1O,–,–
CC(=O)c1ccc(NC(=O)NCCc2c[nH]c3ccccc23)cc1,–,–
Cc1cccc(N(C)c2nc3ccccc3c3nnc(C)n23)c1,–,–
Cc1ccc(S(=O)(=O)CCc2nnc(NC(=O)c3cccs3)s2)cc1,?,–
COc1ccc(Nc2cc(C(=O)NCc3ccco3)c3ccccc3n2)cc1,12.6µM,–
Cc1ccc(S(=O)(=O)c2cn(CC(=O)Nc3cccc(Cl)c3)c3ccccc3c2=O)cc1,31.6µM,–
Cc1c2cnn(CC(=O)NCc3ccc(F)cc3)c(=O)c2c(C)n1Cc1cccc(Cl)c1,?,–
O=c1oc2ccc(Br)cc2cc1-c1csc(-c2ccc(Cl)cc2)n1,–,–
O=C(COC(=O)c1cc(-c2cccs2)nc2ccccc12)NCc1ccco1,–,25.1µM
CCOc1ccc(CCNC(=O)c2c3c(nc4ccccc24)C(=O)N(C2CCCCC2)C3)cc1,?,–
O=C(CNC(=O)c1cccs1)OCC(=O)c1ccc2ccccc2c1,–,?
SMILES,Cruzain noTriton,Cruzain Triton
CCSc1nc(N)c(C#N)c(-c2ccco2)c1C#N,20µM,?
COc1ccc(CNC(=O)c2cccs2)cc1,–,–
COc1ccc(/C=N/NC(=S)Nc2ccccc2)cc1COc1ccc(F)cc1,7.94µM,–
O=C(NC(Nc1ncc(S(=O)(=O)c2ccc([N+](=O)[O-])cc2)s1)(C(F)(F)F)C(F)(F)F)c1ccc(Cl)cc1,–,–
COc1cc2nc(SCc3ccc(F)cc3)n(Cc3cccs3)c(=N)c2cc1OC,?,–
Cn1c(=O)nc2n(Cc3ccccc3)c3ccccc3cc-2c1=O,–,?
O=C(CO/N=C/c1cccc([N+](=O)[O-])c1)NC1CCCCCC1,–,–
COc1ccc(-n2c(=O)c3c4c(sc3n(Cc3c(F)cccc3Cl)c2=O)CN(C(C)=O)CC4)cc1OC,–,–
O=S(=O)(O)c1cc(O)c2c(O)c(N=Nc3cccc4ccccc34)c(S(=O)(=O)O)cc2c1,–,–
Cc1cccc(C)c1OCc1nnc(SCC(=O)Nc2ccccc2F)o1,–,–
CCOc1cccc(CC(=O)N2CCc3c([nH]c4ccccc34)C2c2ccccc2)c1OCC (stereo unspecified),?,–
O=C(Nc1ncc(S(=O)(=O)c2ccc([N+](=O)[O-])cc2)s1)c1cccc2ccccc12,12.6µM,–
CCCCOc1ccc(C(=O)NCC(=O)OC2CCOC2=O)cc1 (stereo unspecified),?,20µM
Fc1cccc(Cl)c1/C=N\N=C1c2ccccc2-c2ccccc21,–,–
O=c1cc2nc(-c3ccccc3F)nc(SCc3ccc(Br)cc3)n2[nH]1,–,–
CCOc1ccc2c(c1)c(=O)c(S(=O)(=O)c1ccc(Cl)cc1)cn2Cc1ccccc1C,?,–
COc1ccc(C)cc1NC(=O)C(OC(=O)CNC(=O)c1cc(C)cc(C)c1)c1ccccc1 (stereo unspecified),20µM,8.9µM
Cc1ccc(NC(=O)N2CC3CCCN3c3ccccc32)cc1Cl (stereo unspecified),31.6µM,–
CCOC(=O)c1sc(NC(=O)CSc2nc3c(cc2C#N)CCCCCC3)c(C#N)c1C,?,–
CCC(=O)N1CCc2cc(CNC(=O)c3ccccc3C)ccc21,–,–
COc1ccccc1C(=O)Nc1ccc2c(c1)nc(CCNC(C)=O)n2C,–,–
Cc1csc(NC(=O)CSc2nnc(NC(=O)COc3ccc(Cl)cc3)s2)n1,5.01µM,–
COc1ccc(-c2csc(NC(=O)c3ccc(S(=O)(=O)N4CCc5ccccc5C4)cc3)n2)cc1,5.01µM,–
Cc1cc(OCC(=O)NCCc2nc3ccccc3[nH]2)cc(C)c1Cl,–,8.9µM
Cc1cccc(S(=O)(=O)c2c(N)n(/N=C/c3ccccc3)c3nc4ccccc4nc23)c1,3.98µM,–
SMILES,Cruzain noTriton,Cruzain Triton
COc1ccc(S(=O)(=O)N(CC(=O)NC(C)c2ccccc2)c2ccc(C)cc2)cc1OC (stereo unspecified),?,–
Cc1cccc(NC(=O)/C=C/c2ccc([N+](=O)[O-])s2)c1,?,–
CC(CNC(=O)C1CCN(Cc2cc3ccccc3n2Cc2ccccc2)CC1)c1ccccc1 (stereo unspecified),–,–
Cc1ccc(C(=O)NNC(=O)CSc2nnc3c(n2)[nH]c2ccc(F)cc23)cc1,?,–
CCCCCCCC1=Cc2ccc(F)cc2C(C(C(C)=O)C(=O)OC)N1C(=O)OC (stereo unspecified),–,–
O=C(NCCOCCn1c(=O)oc2ccccc21)Nc1ccc(F)cc1F,–,–
Cc1ccc(-c2nc(CS(=O)CC(=O)N3CCN(c4ccc(Cl)cc4)CC3)c(C)o2)cc1 (stereo unspecified),–,–
COc1cccc(/C=N/NC(N)=S)c1OS(=O)(=O)c1ccccc1,5.01µM,14.1µM
COCCn1c(-c2ccco2)nc2nc3ccccc3nc21,–,28µM
N#Cc1cc(-c2ccccc2)nnc1Sc1ccc(F)cc1,–,–
O=C(Nc1ccc2nc(-c3ccco3)c(-c3ccco3)nc2c1)NC1CC1,2.5µM,8.9µM
CCOC(=O)c1[nH]c2ccc(Cl)cc2c1NC(=O)c1nonc1C,10µM,–
C[C@H](OP(=O)(O)O)[C@H](N)C(=O)O,–,–
CC1=C(c2ccc(C)cc2)S(=O)(=O)N(Cc2ccc(C(=O)NCc3cccc(C)c3)cc2)C1=O,–,–
CCc1ccc(CN(Cc2ccco2)c2cnc(S(C)(=O)=O)nc2C(=O)Nc2cccc(C)c2)cc1,?,–
CCCS(=O)(=O)c1c(S(=O)(=O)CCC)c2cc(C(C)(C)C)ccn2c1C(=O)c1ccccc1,–,–
CC(C)NC(=O)CSc1nc(-c2cccs2)cc(-c2ccccc2)c1C#N,20µM,–
Cc1cc(C(=O)CSC(=S)SC(C)(C)C)ccc1Cl,–,–
Nc1ccc2nc(-c3ccc(O)cc3)sc2c1,?,–
CN(C)S(=O)(=O)c1ccc(C(=O)Nc2nc(-c3cccs3)cs2)cc1,–,–
